Reference: the OligoGym collection

What follows are sequences tested against FER1L6 (assay: pooled miR-30 sensor sort-seq; sequence = guide strand). Details: shRNA.

Sequence | sensor-assay potency score (higher = more potent)
TAAAATGACATCTTCAGTGTTC | 0.481
TAGAGTCTCACATAGAATCTGG | -0.448
TTCTTCTGCTGTAACTAGGTGG | -0.362
TTTTTCTGGTACAATCTCCGGG | 0.00268
TTTTCTGGTACAATCTCCGGGG | 0.181
TTGCTTGCACAGACCAACCAGC | -0.415
TAGCGAATCTGAAATATCGTGC | 0.395
TTAGTCAACAGTTTTGATCTTC | 0.643
TTTGTCTCCATCCTGTTCGTTG | -0.562
TTCTTCTATACTTTCTTCCAGG | -0.684
TTGACTATCTTTCGCAGCCTTG | -0.891
TAACTTTTTCTTCTGCTGCTGA | 0.239

These sequences were tested against FEZ1 in the same assay as above. Details: shRNA.

Sequence | sensor-assay potency score (higher = more potent)
TGAACCATAGAAACACTGGGGC | 0.345
ATTACTAGCACTAGAAGCCAAC | -1.45
TTGAAGCTGATTATTTCGGAAG | -0.859
